# CYP2C19 inh: blockers of cytochrome P450 2C19 activity – biochemical, luminescence, ADME assay, primary screen | CYP2C19 Supersomes, luciferin-H EGE luminescence, 30 min | P33261 | inhibition, % at 5 µM | 21% of 96,000 active;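 active means CYP2C19 inhibition above a set limit at 5 µM in the primary screen, cut at about 50% in these data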;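 further: plate controls were negative control wells for no effect and 2.5 mM tranylcypromine positive control for full effect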
# CYP2C9 activ: human CYP2C9 activators, primary screen, biochemical, luminescence | 1.4% of 96,000 active | recombinant CYP2C9, luciferin-H conversion; hits give high values; factor 1 = untreated enzyme, 0 = blocked | activation factor at 5 µM | Cytochrome P450 2C9 (Homo sapiens), P11712;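 active means activation factor of 2 or more for CYP2C9 at a 5 µM dose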;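 further: 0 = sulfaphenazole-blocked wells and 1 = vehicle-only wells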
# Target sequence (P11712 whole entry, looked up): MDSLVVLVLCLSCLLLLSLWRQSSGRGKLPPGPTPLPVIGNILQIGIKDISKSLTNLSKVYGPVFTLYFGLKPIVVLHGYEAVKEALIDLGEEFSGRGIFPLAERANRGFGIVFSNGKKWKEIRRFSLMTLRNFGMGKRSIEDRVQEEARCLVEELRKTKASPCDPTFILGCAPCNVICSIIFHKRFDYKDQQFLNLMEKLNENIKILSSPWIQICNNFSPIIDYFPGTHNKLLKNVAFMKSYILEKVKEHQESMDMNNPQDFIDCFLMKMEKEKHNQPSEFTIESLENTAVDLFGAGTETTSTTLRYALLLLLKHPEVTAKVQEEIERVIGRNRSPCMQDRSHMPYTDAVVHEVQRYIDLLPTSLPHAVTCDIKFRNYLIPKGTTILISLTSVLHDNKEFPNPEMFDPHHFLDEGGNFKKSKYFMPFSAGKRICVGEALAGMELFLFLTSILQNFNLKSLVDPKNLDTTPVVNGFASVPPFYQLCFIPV
# CYP2C9 inh: blockers of cytochrome P450 2C9 activity – biochemical, luminescence, ADME assay, primary screen; P11712; 20% of 96,000 active; inhibition, % at 5 µM; CYP2C9 Supersomes, luciferin-H conversion;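 active means blocking of liver enzyme CYP2C9 beyond about 50% at 5 µM, limit read from the data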
# PTK2B oligo ant: antagonists of Pyk2 self-association, primary screen, Q293 cells, FERM NanoBiT luminescence, HTS; AID 1347419, 2020; hits give low values; Protein-tyrosine kinase 2-beta (Homo sapiens), Q14289; 0.83% of 99,000 active; z-score (the deposit names both 25 µM and 10 µM);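 active means Z-score of -3 or lower, scaled per plate to the spread of control and sample wells; inactive means z-score above -3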;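 further: negative z-score means lost luminescence so less FERM oligomerization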
# CYP2C19 act: human CYP2C19 activators, primary screen, biochemical, luminescence; Cytochrome P450 2C19 (Homo sapiens), P33261; recombinant CYP2C19, luciferin-H EGE luminescence; hits give high values; 0 = fully inhibited enzyme, 1 = untreated enzyme; activation factor at 5 µM; 96,000 tested, under 10 active; AID 1025, 2008;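 active means activation factor of at least 2 at 5 µM in the primary screen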;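 further: 0 = wells with 2.5 mM tranylcypromine and 1 = vehicle-only wells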
# * marks the source's active call; other numbers are inactive results; / = no result shown. A selection: hits, their analogues and other compounds. The true share with any hit is near 28%.
SMILES,CYP2C19 inh,CYP2C9 activ,CYP2C9 inh,PTK2B oligo ant,CYP2C19 act
O=C(c1ccccc1)n1ccc(-c2cnc(-c3ccccc3)s2)n1,56.4*,0.8,15.0,-1.1,0.4
CCN(CC(=O)Nc1ccc2c(c1)OCCO2)S(=O)(=O)c1cccs1,62.4*,0.2,84.6*,-0.22,0.4
CCCN(CC1CC1)C(=O)Nc1ccccc1C,22.7,1.1,-9.7,1.53,0.8
O=C(NCC(F)(F)F)Nc1ncccn1,-4.5,1,2.3,0.69,1
O=C(COc1ccccc1O)Nc1ccc(Cl)cc1,87.8*,0.4,59.6*,0.91,0.1
COC(=O)C1=C(C)N=C2SC(C)C(=O)N2C1c1cccs1 (stereo not drawn),29.7,0.9,10.6,-0.95,0.7
CCN(C1CCCCC1)S(=O)(=O)c1ccc(S(=O)(=O)NCc2ccncc2)cc1,83.8*,0,100.1*,-0.07,0.2
CCC(C)n1c(-c2cccs2)nc2nc3ccccc3nc21 (stereo not drawn),17.7,0.4,59.7*,-2.66,0.8
ClC(Br)=C(n1cnc2ccccc21)n1cnc2ccccc21,75.2*,0.1,88.1*,-1.13,0.2
COc1ccccc1-c1nn2c(-c3ccccc3Cl)nnc2s1,3.2,1,-2.4,/,1
Cc1cc(NC(=O)NC(=O)c2ccc(F)cc2F)n[nH]1,28.2,1,-3.7,-0.61,0.7
CCOc1ccccc1CNS(=O)(=O)c1ccc2c(c1)oc(=O)n2C,77.9*,2.3*,-129.4,/,0.2
CCOc1ccc(NC(=O)CSc2nnc(-c3ccncc3)n2CC2CCCO2)cc1 (stereo not drawn),29.4,0.5,48.7,0.22,0.7
COc1ccccc1N1CCN(CCC(=O)Nc2ccc3c(c2)OCO3)CC1,54.4*,0.4,64.7*,0.85,0.5
Cc1nc2ccccc2n1C(=O)c1cc(-c2ccc(Br)cc2)nc2ccccc12,16.8,0.2,78.8*,0.73,0.8
Cc1cccc(Oc2cnn(C(C)(C)C)c(=O)c2Cl)c1,/,/,/,-1.06,/
Cc1ccc(S(=O)(=O)NCCC(=O)NC2CCCC2)cc1,13.1,2.5*,-148.3,0.08,0.9
O=C1CC(N(Cc2ccc3c(c2)OCO3)C(=O)Nc2ccc(F)cc2)C(=O)N1c1ccccc1 (stereo not drawn),13.1,1,3.4,0.56,0.9
Cc1ccccc1CNC(=O)c1ccccc1C,54.2*,0.9,9.2,0.13,0.5
Cc1oc2cc(O)ccc2c(=O)c1N1C(=O)c2ccccc2C1=O,-7.8,2.2*,-118.4,-1.09,1.1
COc1ccc(NC(=O)C2CCCN(S(=O)(=O)c3ccc4c(c3)oc(=O)n4C)C2)c(OC)c1 (stereo not drawn),51.4*,0.6,37.6,/,0.5
Cn1c(CSCc2ccccc2)nnc1SCC(=O)Nc1nccs1,/,/,/,0.48,/
Cc1cccc2sc(NC(=O)CCNS(=O)(=O)c3cccc4nonc34)nc12,72.3*,0.4,57.8*,0.32,0.3
CC(C)C(C)(C#N)NC(=O)CSc1ncnc2sc(-c3ccccc3)cc12 (stereo not drawn),96.4*,0.2,83.2*,-1.29,0
COc1ccc(C(C(=O)NC2CCCCC2)N(C(=O)c2sc(C)nc2C)c2ccccc2C)cc1 (stereo not drawn),16.1,1.1,-6.6,0.21,0.8
SMILES,CYP2C19 inh,CYP2C9 activ,CYP2C9 inh,PTK2B oligo ant,CYP2C19 act
NC12CC3CC(C1)CC(CO)(C3)O2,11.1,0.9,10.7,0.55,0.9
CC(C)Cn1c(SCC#N)nc2ccccc2c1=O,23.2,0.7,28.0,-1.47,0.8
COC(=O)c1ccc(CN2C(=O)NC3(CCCc4ccccc43)C2=O)o1 (stereo not drawn),40.6,1,2.7,-0.93,0.6
Cc1ccc(C(=O)Nc2nc3ccccc3s2)s1,38.4,0.4,61.0*,-1.38,0.6
Cc1ccccc1N1CCN(Cc2c[nH]c3ccccc23)CC1,56.0*,0.8,20.3,-0.89,0.4
CCOC(=O)c1c(NC(=O)CC2SC(N)=NC2=O)sc2c1CCCC2 (stereo not drawn),18.1,0.4,63.9*,-1.28,0.8

# High-throughput results (PubChem BioAssay)
